Screens: PubChem BioAssay, several laboratories
CYP2C9 act: activators of human CYP2C9; P11712; recombinant CYP2C9, luciferin-H conversion, luminescence; hits give high values; factor 1 = untreated enzyme, 0 = blocked; activation factor at 5 µM; 1.4% of 96,000 active; AID 1024;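 active = activation factor of 2 or more for CYP2C9 at a 5 µM dose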
E-sel TNF inh: blocks E-selectin expression induced by TNF alpha. HUVEC TNFa-induced E-selectin immunofluorescence, high content. inhibition, % at 2 µM. 0.71% of 120,000 active. AID 1246;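 active = inhibition above the batch mean plus 3 SD, and confirmed as a hit on visual image review, cut at about 43% in these data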
CYP2C9 inhib: blocks human cytochrome P450 2C9 | P11712 | CYP2C9 Supersomes, luciferin-H conversion, luminescence | inhibition, % at 5 µM | 20% of 96,000 active | AID 777;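 active = blocking of liver enzyme CYP2C9 beyond about 50% at 5 µM, limit read from the data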
CYP2C19 inh: human CYP2C19 inhibition. CYP2C19 Supersomes, luciferin-H EGE luminescence, 30 min. inhibition, % at 5 µM. 21% of 96,000 active. AID 778;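 active = CYP2C19 inhibition above a set limit at 5 µM in the primary screen, cut at about 50% in these data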
Target sequence (P33261 whole entry, looked up): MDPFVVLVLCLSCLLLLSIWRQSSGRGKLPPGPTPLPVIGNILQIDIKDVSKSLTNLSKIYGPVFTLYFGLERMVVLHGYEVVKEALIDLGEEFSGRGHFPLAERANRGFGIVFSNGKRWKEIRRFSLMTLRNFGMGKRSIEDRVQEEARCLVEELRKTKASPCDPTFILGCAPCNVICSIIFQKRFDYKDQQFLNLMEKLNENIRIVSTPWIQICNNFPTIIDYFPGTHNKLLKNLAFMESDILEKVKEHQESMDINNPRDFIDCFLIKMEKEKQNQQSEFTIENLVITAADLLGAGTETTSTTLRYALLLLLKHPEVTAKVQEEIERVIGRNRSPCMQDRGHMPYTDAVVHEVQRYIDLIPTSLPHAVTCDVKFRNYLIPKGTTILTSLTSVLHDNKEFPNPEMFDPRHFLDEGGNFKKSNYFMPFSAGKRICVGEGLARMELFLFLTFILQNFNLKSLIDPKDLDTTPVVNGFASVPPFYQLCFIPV
F-actin modifier: cytoskeleton assembly modification; HUVEC TNFa F-actin phalloidin imaging, high content; inhibition, % at 2 µM; 0.18% of 91,000 active; AID 836;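 active = inhibition above the batch mean plus 3 SD and confirmed as a hit by visual image inspection, cut at about 30% in these data, passing the limit was not always enough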
CYP2C19 activ: increases human CYP2C19 enzyme activity. recombinant CYP2C19, luciferin-H EGE luminescence; hits give high values; 0 = fully inhibited enzyme, 1 = untreated enzyme. activation factor at 5 µM. 96,000 tested, under 10 active;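 active = activation factor of at least 2 at 5 µM in the primary screen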
Each line names hits and unclear results; the compound was inactive in the other large screens. Sampled rows, rich in hits. Any-hit rate of the full collection: about 22%.

FC(F)(F)c1cnc(Oc2ccccc2-c2nnco2)c(Cl)c1	CYP2C19 inh 95
c1csc(-c2cnc3n2CCCC3)c1	none (no result: E-sel TNF inh)
CCOC(=O)c1sc(NC(=O)CSc2nc(-c3ccco3)cc(C(F)(F)F)n2)c(C(=O)OC)c1C	CYP2C9 inhib 71.5 (no result: E-sel TNF inh)
CC1CCCC(NC(=O)C2c3ccccc3C(=O)N2Cc2cccs2)C1C (stereo not drawn)	none (no result: CYP2C9 act, CYP2C9 inhib, CYP2C19 inh, F-actin modifier, CYP2C19 activ)
CC(C)C(c1nnnn1Cc1ccccc1)N(Cc1ccco1)Cc1cccs1 (stereo not drawn)	CYP2C9 inhib 88.8, CYP2C19 inh 95.8
Cc1ccc(-n2c(C)nc3c(cnn3-c3ccc(F)cc3)c2=O)cc1C	none
COc1ccc(C2C(C#N)=C(N)Oc3cc(C)[nH]c(=O)c32)c(OC)c1OC (stereo not drawn)	none
COC(=O)c1ccccc1NC(=O)CN(c1ccc(OC)cc1)S(C)(=O)=O	none (no result: CYP2C9 act, CYP2C9 inhib, CYP2C19 inh, CYP2C19 activ)
COC(=O)c1ccc(=O)n(Cc2ccc3c(c2)OCO3)c1	CYP2C19 inh 98.1
COc1ccc(C2=NOC(C(=O)NCc3ccccc3)C2)cc1 (stereo not drawn)	none (no result: E-sel TNF inh)
O=C(OCn1ncc(Br)c(Br)c1=O)c1ccc(F)cc1	E-sel TNF inh 89.8, CYP2C19 inh 88.7
O=C(COc1ccccc1)Nc1nnc(-c2ccc3c(c2)CCCC3)o1	CYP2C9 inhib 51.9 (no result: E-sel TNF inh)
Cc1ccc2cc(C#N)c(NCCCNC(=O)C3CCCO3)nc2c1 (stereo not drawn)	none
CC1CCCC(C)N1C(=O)CSc1nnnn1-c1cccc2c1CCCC2 (stereo not drawn)	none
CCCCCCN1C=CC(=C/C=C(\C#N)C(=O)OCC)C=C1	CYP2C9 inhib 60 (no result: E-sel TNF inh)
CC1Cc2ccccc2N1C(=O)c1ccnc(C(C)(C)C)c1 (stereo not drawn)	none
COC(=O)c1ccccc1NC(=O)CN(CCc1ccccc1)S(C)(=O)=O	CYP2C19 inh 52
Cc1nnc2n(CCc3ccccc3)c(=O)c3c4c(sc3n12)CCCC4	none (no result: CYP2C9 act, CYP2C9 inhib, CYP2C19 inh, CYP2C19 activ)
CCn1nnc(NC(=O)C(C)Oc2ccc(Cl)cc2Cl)n1 (stereo not drawn)	none
C=CCn1c(C)cc(C(=O)CSc2nc3ccccc3o2)c1C	CYP2C19 inh 64.5
O=c1ccn(Cc2ccccc2)c(=O)n1Cc1ccccc1	CYP2C19 inh 78
CC(=O)Nc1ccc(OC(=O)c2cc([N+](=O)[O-])ccc2Cl)cc1	none
Cc1ccc(S(=O)(=O)c2c(N)n(/N=C/c3ccco3)c3nc4ccccc4nc23)cc1C	CYP2C9 inhib 50.8
CCCCN1C(=O)C(O)=C(C(C)=O)C1c1ccccc1 (stereo not drawn)	none (no result: F-actin modifier)
S=c1[nH]nc(-c2cc(-c3ccco3)[nH]n2)n1-c1cccc2ccccc12	none
CCOc1ccccc1NC(=O)N1CCC(NC(=O)c2cccc(C)c2)CC1	CYP2C9 act 2.6
COc1ccc(N2CSC3=C(C#N)C(c4ccc(OC)c(OC)c4)CC(=O)N3C2)c(OC)c1 (stereo not drawn)	none
CCOC(=O)NC(=O)CSc1nnnn1-c1ccccc1	none
CC(C)(C)NC(=O)CN(C(=O)CS(=O)CC(=O)Nc1ccc(F)cc1)c1ccccc1 (stereo not drawn)	CYP2C9 inhib 71.2 (no result: F-actin modifier)
COc1ccc(OCC(=O)Sc2ccc(C)cc2)cc1	CYP2C19 inh 67.9
Cc1ccc(CN(c2ccc(C(=O)N3CCc4ccccc4C3)cc2)S(C)(=O)=O)cc1	CYP2C9 inhib 84 (no result: F-actin modifier)
N#C/C(=C(/O)COC(=O)c1ccc2c(c1)OCCO2)c1nc2ccccc2[nH]1	CYP2C9 inhib 76, CYP2C19 inh 60
O=C(CCCn1c(=S)[nH]c2cc3c(cc2c1=O)OCO3)N1CCN(c2ccccc2)CC1	CYP2C9 inhib 80
Cc1cc(=O)oc(C)c1C(=O)OCC(=O)c1ccc2ccccc2c1	CYP2C19 inh 63.2 (no result: E-sel TNF inh)
COC(=O)/C=C1/S/C(=N/NC(=O)c2ccccc2)NC1=O	none
CCOC(=O)CSc1nnc(NC(=O)c2cccc([N+](=O)[O-])c2)s1	none (no result: CYP2C9 act, CYP2C9 inhib, CYP2C19 inh, F-actin modifier, CYP2C19 activ)
CCOc1ccc(OCC)c(Nc2cc(C)nc3nc(C)nn23)c1	none (no result: CYP2C9 act, CYP2C9 inhib, CYP2C19 inh, F-actin modifier, CYP2C19 activ)
CC(=O)c1sc2nc(-c3cccs3)cc(C(F)(F)F)c2c1N	CYP2C9 inhib 67, CYP2C19 inh 58
O=C(Nc1cccc(Cl)c1)N1CCCC1	none
Cc1ccc(Nc2nc(N)nc(CSc3ncccn3)n2)cc1	none
COc1ccc(CCC(=O)N2c3ccccc3CC2C)cc1 (stereo not drawn)	CYP2C9 inhib 57, CYP2C19 inh 96
O=C(Nc1nc(-c2ccc(Cl)s2)cs1)c1ccncc1	CYP2C19 inh 51
Cc1c(C#N)c2ncnc(N)c2n1-c1ccccc1	none
C/C(=N\NC(=O)c1ccc(CN2CCOCC2)cc1)c1ccc([N+](=O)[O-])cc1	none (no result: CYP2C9 act, CYP2C9 inhib, CYP2C19 inh, F-actin modifier, CYP2C19 activ)
CCOc1ccc(N2C(=O)CC(SC(=NC)Nc3ccc4c(c3)OCO4)C2=O)cc1 (stereo not drawn)	none (no result: E-sel TNF inh)
Cc1ccc(S(=O)(=O)N2CCN(C(=O)CN3CCCCC3)C2C(C)C)cc1 (stereo not drawn)	none
O=S(=O)(NCCO)c1cccc2cccnc12	none
COc1cccc(NC(=S)N(CCCN2CCOCC2)C(C)c2cc3cccc(OC)c3o2)c1 (stereo not drawn)	none (no result: CYP2C9 act, CYP2C9 inhib, CYP2C19 inh, F-actin modifier, CYP2C19 activ)
COc1ccc(OCc2nn3c(-c4ccco4)nnc3s2)cc1	CYP2C9 inhib 59, CYP2C19 inh 57
CCOC(=O)N1CCN(C(=O)c2ccc3c(c2)NC(=O)C(N2CCOCC2)S3)CC1 (stereo not drawn)	none (no result: E-sel TNF inh)
COCCN1Cc2cccc(C(=O)Nc3cccc(C)c3C)c2C1=O	none (no result: E-sel TNF inh, F-actin modifier)
O=C(OCC(F)(F)C(F)F)c1ccccc1C(=O)Oc1ccc(F)cc1F	CYP2C9 inhib 76, CYP2C19 inh 90 (no result: E-sel TNF inh)
NC(=O)C(c1ccc(Cl)cc1)c1ncc(C(F)(F)F)cc1Cl (stereo not drawn)	CYP2C19 inh 73.3
CC(=C/C(=O)O)/C=C/c1cccs1	none (no result: E-sel TNF inh)
Cc1ccc(C2CC(C(F)(F)F)n3nc(C(=O)NCCN4CCOCC4)cc3N2)cc1 (stereo not drawn)	none
COc1ccc(-n2c(N)c(C(=O)NCC3CCCO3)c3nc4ccccc4nc32)c(OC)c1 (stereo not drawn)	CYP2C9 inhib 55
Fc1ccccc1NC(=S)NNc1ncc(C(F)(F)F)cc1Cl	CYP2C9 inhib 86.9, CYP2C19 inh 55.2 (no result: E-sel TNF inh)
Cc1c(O)ccc2c3c(c(=O)oc12)CCCC3	CYP2C9 act 3, CYP2C19 inh 69
Cc1ccc(NC(=O)C2CC(=O)N(c3ccc4c5c(cccc35)CC4)C2)cc1 (stereo not drawn)	CYP2C9 inhib 56
Cc1ccc(-c2cc(-c3ccccc3)c3c(N)c(S(C)(=O)=O)sc3n2)cc1	CYP2C9 inhib 57.7
O=C(CSc1ccccc1)Nc1nnc(COc2ccc(Cl)cc2)s1	none (no result: CYP2C9 act, CYP2C9 inhib, CYP2C19 inh, F-actin modifier, CYP2C19 activ)
Cc1sc2nc(SCC(=O)C(C)(C)C)n(Cc3ccco3)c(=O)c2c1C	CYP2C9 inhib 73
COc1ccc(C(=O)N2CCN=C2SCc2cccnc2)cc1OC	CYP2C19 inh 83
